Source: PubChem BioAssay (National Center for Advancing Translational Sciences (NCATS))
NPC1 prom act: activates the NPC1 promoter | 320,000 tested, 2.4% active | Potency, µM (series often up to 9.22 µM), without a hit: at the top dose activation, hits mostly activators | Huh7 NPC1 promoter luciferase reporter, 24 h | AID 485313; note: % of control where 0% means no effect; nearly all actives have a fitted effect of over 60% in size
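NPC1 promoter–luciferase Huh7 cells; 24 h compound; luminescence.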
FLuc modulator: counter-screen for miR-21 project: firefly luciferase inhibitors or activators | purified FLuc, Km substrates, luminescence inhibition | Potency, µM (highest dose often 57.5 µM), for the others: at the top dose activity change, negative = inhibition, actives largely listed as inhibitors | P08659 | 360,000 tested, 6.9% active;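 note: plate controls were vehicle for no effect and reference inhibitor for full effect; nearly all actives have a fitted effect of over 55% in size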
Target sequence (P08659 whole entry, looked up): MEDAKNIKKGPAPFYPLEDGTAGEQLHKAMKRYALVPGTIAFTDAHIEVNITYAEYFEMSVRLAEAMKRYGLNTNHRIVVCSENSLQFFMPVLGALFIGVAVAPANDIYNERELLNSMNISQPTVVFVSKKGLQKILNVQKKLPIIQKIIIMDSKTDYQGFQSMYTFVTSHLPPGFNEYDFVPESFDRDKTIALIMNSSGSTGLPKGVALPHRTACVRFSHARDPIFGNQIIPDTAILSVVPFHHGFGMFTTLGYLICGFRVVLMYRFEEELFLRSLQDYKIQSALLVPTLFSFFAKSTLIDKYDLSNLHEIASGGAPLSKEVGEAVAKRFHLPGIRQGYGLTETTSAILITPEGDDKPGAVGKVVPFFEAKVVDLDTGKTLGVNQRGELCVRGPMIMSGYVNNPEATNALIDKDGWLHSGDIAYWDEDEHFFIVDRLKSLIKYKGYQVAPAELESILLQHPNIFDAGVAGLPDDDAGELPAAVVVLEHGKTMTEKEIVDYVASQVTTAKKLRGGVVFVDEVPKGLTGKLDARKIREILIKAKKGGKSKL
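Purified P. pyralis luciferase, 10 nM final, with Km-level 10 uM D-luciferin and 10 uM ATP in 50 mM Tris acetate pH 7.5, 10 mM Mg acetate, 0.01% Tween-20, 0.05% BSA; 6-point qHTS titration about 60 µM downward; luminescence read.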
SMN2 splice up: enhancers of SMN2 splice variant expression | HEK293 SMN2-luciferase splicing reporter, luminescence, 30-36 h | 210,000 tested, 2.8% active | Potency, µM (titrated, usually from 46.1 µM), for inactives: top-dose activity change, positive = activation, actives largely listed as activators | AID 1458; note: % of control where 0% means no effect; nearly all actives have a fitted effect of over 55% in size
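qHTS luciferase splicing reporter: luminescence rises when SMN2 exon 7 is included in transfected HEK293 cells. Compound exposure lasted 30-36 h at 37C, with 4.5 mM final sodium butyrate as control, followed by a ONE-Glo read.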
Rab9 promoter act: Rab9 promoter activation; Huh7 Rab9 promoter-luciferase reporter, luminescence, 24 h; Potency, µM (highest dose often 9.22 µM), for inactives: at the top dose activation, negative = inhibition, actives largely listed as activators; 320,000 tested, 2.8% active; AID 485297; note: % of control where 0% means no effect; nearly all actives have a fitted effect of over 60% in size
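Luciferase signal after 10 min detection reagent at ambient indicates Rab9 promoter upregulation; stably transfected Huh7 cells were treated 24 h with compound in DMSO at 37 °C, 5% CO2.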
ELG1 genotoxic: induces genotoxicity in HEK293T cells with luciferase-tagged ELG1; Potency, µM (doses to about 46 µM), without a hit: at the top dose activity change, positive = activation, most hits filed as activators; 330,000 tested, 1.3% active; HEK293T ELG1-luciferase reporter, luminescence, 16 h; note: % of control where 0% means no effect; nearly all actives have a fitted effect of over 60% in size
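DMSO vehicle served as control against compound-treated ELG1-luciferase HEK293T cells; exposure lasted 16 hr at 37 °C and 5% CO2, followed by ONE-Glo luminescence detection after 30 min.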
Active calls of the source: *; [ ] = another dose, or the depositor's remark. Only some compounds are listed: those with a hit (about 7.4% of all), similar ones and a draw of the others. Calls come from the whole dose curve; as a rule, active = well fitted curve in the direction sought with a large enough effect; inconclusive = small, poorly fitted or top-dose-only effect, or another doubt; inactive = no such curve, though single readings can be large; an effect the other way counts as inactive or inconclusive. Potency is the fitted concentration of half-maximal effect.

Results for CCCOc1ccc(CC(=O)N/N=C\c2ccc(F)cc2)cc1 ?
NPC1 prom act: 0.5%; FLuc modulator: 6.4%; Rab9 promoter act: 1.9%; ELG1 genotoxic: -4.5%

What do the screens show for `c1ccc(Cn2c(SCc3nc4ccccc4s3)nnc2-c2ccco2)cc1`?
NPC1 prom act: 11.4%; FLuc modulator: -13.2%; SMN2 splice up: -2.9%; Rab9 promoter act: 4.0%; ELG1 genotoxic: -1.0%

How did O=C(Cc1ccccc1)Nc1ccc(NC(=O)c2ccco2)nc1 do in these assays?
NPC1 prom act: 2.24µM*; FLuc modulator: 16.9µM*; SMN2 splice up: inconclusive; Rab9 promoter act: 2.51µM*; ELG1 genotoxic: inconclusive

What do the screens show for `O=C(c1ccco1)N1CCN(C(=O)c2ccc(-c3ccc(Cl)cc3)o2)CC1`?
NPC1 prom act: 1.3%; FLuc modulator: 16.9µM*; Rab9 promoter act: 8.5%; ELG1 genotoxic: -7.3%

Results for O=C(NC1CCCCC1)c1cc2cc(Br)ccc2o1 ?
NPC1 prom act: 3.16µM*; FLuc modulator: 4.78µM*; Rab9 promoter act: inconclusive; ELG1 genotoxic: inconclusive

What do the screens show for `O=C(c1csnn1)N1CCC2(CC1)CN(c1ccncc1)C2`?
SMN2 splice up: -21.0%

Results for O=C(N/N=C/c1ccc2c(c1)OCO2)c1cccs1 ?
NPC1 prom act: 1.26µM*; FLuc modulator: 3.38µM*; SMN2 splice up: 12.6µM*; Rab9 promoter act: 1.26µM*; ELG1 genotoxic: 7.31µM*

Results for O=C(Nc1ccccc1N1CCOCC1)c1cccc(NS(=O)(=O)c2ccc(F)c(F)c2)c1 ?
NPC1 prom act: -3.8%; FLuc modulator: -12.9%; SMN2 splice up: -6.9%; Rab9 promoter act: -4.0%; ELG1 genotoxic: -7.0%

What do the screens show for `CC(C)(C)NC(=O)CCCSc1nc2ccccc2s1`?
NPC1 prom act: inconclusive; FLuc modulator: 15.1µM*; SMN2 splice up: inconclusive; Rab9 promoter act: 1.78µM*; ELG1 genotoxic: inconclusive

Results for CCCCNC(=O)c1ccc2c(c1)ncn2C1CCCC1 ?
NPC1 prom act: -0.2%; FLuc modulator: 16.9µM*; SMN2 splice up: 3.6%; Rab9 promoter act: 4.3%; ELG1 genotoxic: inconclusive

What do the screens show for `CC(=O)c1cccc(NS(=O)(=O)c2ccc(N/C=C\C(=O)c3ccc(C)cc3)cc2)c1`?
NPC1 prom act: -13.1%; FLuc modulator: 5.0%; SMN2 splice up: -22.8%; Rab9 promoter act: -3.9%; ELG1 genotoxic: 2.2%

Results for Cc1ccc(C2(C)NC(=O)N(CC(=O)c3ccc(Cl)s3)C2=O)cc1 (stereo unspecified) ?
NPC1 prom act: -2.9%; FLuc modulator: 1.9%; SMN2 splice up: 22.3%; Rab9 promoter act: -3.6%; ELG1 genotoxic: -0.5%

What do the screens show for `Cc1c(C(=O)Nc2ccc(F)cc2F)oc2ccc3c(c12)C(=O)CC(C)(C)O3`?
FLuc modulator: 1.07µM*

What do the screens show for `Cc1cc2ccccc2n1-c1ccc(C(=O)N2CCC(C(=O)NCc3ccccc3Cl)CC2)s1`?
FLuc modulator: -19.2%

Results for CCCCC1=CC2=C(OC(C)=O)C(=O)C(C)(OC(=O)CCC(=O)OC)C(=O)C2=CO1 (stereo unspecified) ?
SMN2 splice up: 13.9%

Results for CN1CCN(C(=O)c2cc(-c3ccccc3)on2)CC1 ?
NPC1 prom act: inconclusive; FLuc modulator: inconclusive; SMN2 splice up: inconclusive; Rab9 promoter act: inconclusive; ELG1 genotoxic: 16.7%

What do the screens show for `Cc1ccc(-c2cc(C(=O)NCCc3ccccc3)c3ccccc3n2)cc1C`?
FLuc modulator: 8.49µM*

How did CCn1ccc(C(=O)Nc2ncc(C)s2)n1 do in these assays?
NPC1 prom act: 0.794µM*; FLuc modulator: inconclusive; Rab9 promoter act: 0.794µM*; ELG1 genotoxic: 0.4%

Results for CCCNC(=O)c1cc(-c2ccco2)on1 ?
NPC1 prom act: inconclusive; FLuc modulator: 16.9µM*; SMN2 splice up: 17.8µM*; Rab9 promoter act: 3.55µM*; ELG1 genotoxic: 16.4µM*

How did COc1ccc(O)c(C(=O)c2cnn(-c3ccccc3)c2)c1 do in these assays?
NPC1 prom act: 18.9%; FLuc modulator: inconclusive; Rab9 promoter act: inconclusive; ELG1 genotoxic: inconclusive

How did CCn1cc(Br)c(C(=O)Nc2ccc(F)cc2F)n1 do in these assays?
NPC1 prom act: inconclusive; FLuc modulator: inconclusive; Rab9 promoter act: inconclusive; ELG1 genotoxic: 12.3%

How did O=C(/C=C/c1ccc(Cl)cc1)NCc1ccco1 do in these assays?
NPC1 prom act: 5.7%; FLuc modulator: 13.5µM*; SMN2 splice up: 24.0%; Rab9 promoter act: 20.9%; ELG1 genotoxic: 12.2%

How did O=C(Cc1nc2ccccc2[nH]1)c1ccc(Br)cc1 do in these assays?
NPC1 prom act: 28.8%; FLuc modulator: 21.3µM*; SMN2 splice up: inconclusive; Rab9 promoter act: inconclusive; ELG1 genotoxic: 8.9%

What do the screens show for `O=c1c(S(=O)(=O)c2ccccc2)cn(Cc2ccc(F)cc2)c2cc(N3CCCCC3)c(F)cc12`?
FLuc modulator: -2.1%

How did C/C(=N\N=C\c1ccc(N(C)C)cc1)c1cccc([N+](=O)[O-])c1 do in these assays?
NPC1 prom act: 3.55µM*; FLuc modulator: 2.13µM*; SMN2 splice up: 14.1µM*; Rab9 promoter act: 2.82µM*; ELG1 genotoxic: inconclusive

How did O=C(/C=C/c1ccccc1)NCCOc1ccccc1 do in these assays?
NPC1 prom act: 27.5%; FLuc modulator: 23.9µM*; SMN2 splice up: inconclusive; Rab9 promoter act: inconclusive; ELG1 genotoxic: inconclusive

What do the screens show for `C#CC(C)(C)NS(=O)(=O)c1cc(-c2nnc(Nc3ccc(C)cc3)c3ccccc23)ccc1C`?
FLuc modulator: 2.69µM*; SMN2 splice up: 8.7%

Results for CN1CCc2c(sc3c2C(=O)NC(c2ccc(OC(=O)c4ccc(C(C)(C)C)cc4)cc2)N3)C1 (stereo unspecified) ?
FLuc modulator: 10.7µM*; SMN2 splice up: -1.1%

Results for COc1ccccc1C(=O)Nc1cc2c(cc1C(=O)O)OCCCO2 ?
NPC1 prom act: -3.0%; FLuc modulator: -13.5%; Rab9 promoter act: -3.2%; ELG1 genotoxic: 4.4%

Results for CCOC(CNC(=O)CN1C(=O)COc2ccc(S(=O)(=O)N3CC(C)CC(C)C3)cc21)OCC (stereo unspecified) ?
NPC1 prom act: 1.4%; FLuc modulator: -0.5%; Rab9 promoter act: 3.3%; ELG1 genotoxic: -3.5%

What do the screens show for `Cc1ccc(S(=O)(=O)N2CCN(C(=O)c3ccc(COc4ccccc4)o3)CC2)cc1`?
NPC1 prom act: 0.0%; FLuc modulator: 0.4%; Rab9 promoter act: -1.8%; ELG1 genotoxic: -6.3%
